Data on 14 molecules can be found in PubChem BioAssay.

SMILES strings stand for the structures. The source made the active and inactive calls. Unless noted, how the calls were made is not given here.

Experiment [1] deals with Wnt5a (protein binding on small-molecule microarray). The experiment in a line: small molecules binding Wnt5a protein – biophysical, small-molecule microarray, 635/667 nm fluorescence, primary screen (AID 1142).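 Further: fluorescence read at 667 nm with signal to noise per printed feature.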 The settings on record: 635 nm fluorescence, higher = more signal.
The nature of experiment [2]: ATP-based viability of Huh7 replicon cells – cell-based, CellTiter-Glo luminescence, basal, 48 h, cytotoxicity control for HCV replication inhibitor project, primary screen (AID 1143).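 Further: Huh7 hepatoma cells carrying a hepatitis C replication reporter with no stimulus; test concentration not given here.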 The settings on record: higher = more signal, called active from +8 up or from −8 down.
Experiment [3] is described as follows: Pseudomonas biofilm growth suppression – PAO1 strain, BacTiter-Glo luminescence, LB-PBS, primary screen (AID 1144). As to conditions: P. aeruginosa PAO1 biofilm, 12 h, higher = more signal.
Experiment [4] is described as follows: basal CRE-LacZ reporter activity in PC12 – cell-based, unstimulated, primary screen (AID 1145). The settings on record: no forskolin, luminescence, 4.5 h, higher = more signal, called active from +8 up or from −8 down.
Experiment [5] is described as follows: forskolin-driven CRE-LacZ activity in PC12 – cell-based, CRE-LacZ reporter, forskolin-stimulated, primary screen (AID 1146).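 Further: PC12 cells with 6xCRE LacZ reporter stimulated by forskolin 10 µM; beta-galactosidase reporter signal reflecting CREB driven transcription.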 As to conditions: luminescence, 4.5 h, higher = more signal, called active from +8 up or from −8 down.
Experiment [6] concerns the target Streptavidin (Streptomyces avidinii) (UniProt P22629). Put plainly: compounds binding control protein streptavidin – biophysical, small-molecule microarray, 635/667 nm fluorescence, artefact control for SMM compound annotation, primary screen (AID 1147).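 Further: signal reflects streptavidin binding to arrayed compounds as a control protein.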 The settings on record: higher = more signal.
Experiment [7] in a line: probe aInhba binding on compound microarray – biochemical, small-molecule microarray, 635/667 nm fluorescence, primary screen (AID 1148).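 Further: score merges 667nm spot fluorescence with signal-to-noise for antibody binding to printed compounds.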 The settings on record: higher = more signal.
Experiment [8] deals with Torsin-1A (Homo sapiens) (UniProt O14656). Put plainly: TOR1A wild-type binding on microarray – cell lysate, small-molecule microarray, lysate, 635/667 nm, primary screen (AID 1149). As to conditions: COS7 hTOR1A-WT lysate, 635 nm fluorescence, higher = more signal.
Experiment [9] shares this target. The experiment in a line: torsin A mutant lysate binding on microarrays – cell lysate, small-molecule microarray, COS7 lysate, 635/667 nm fluorescence, primary screen (AID 1150).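 Further: score pools 667 nm emission and signal to noise measuring lysate protein binding.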 As to conditions: COS7 hTOR1A mutant lysate, 635 nm fluorescence, higher = more signal.
For experiment [10], the system named is Sonic hedgehog protein (Shh). The experiment in a line: Sonic hedgehog microarray binding compounds – biochemical, small-molecule microarray, 635/667 nm fluorescence, primary screen (AID 1151).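 Further: Shh protein binding to compounds spotted on small-molecule microarray slides; score combines spot fluorescence intensity with signal-to-noise across triplicate slides.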 As to conditions: 635 nm fluorescence, higher = more signal.

Sequence of Torsin-1A (Homo sapiens) (O14656 whole entry, looked up): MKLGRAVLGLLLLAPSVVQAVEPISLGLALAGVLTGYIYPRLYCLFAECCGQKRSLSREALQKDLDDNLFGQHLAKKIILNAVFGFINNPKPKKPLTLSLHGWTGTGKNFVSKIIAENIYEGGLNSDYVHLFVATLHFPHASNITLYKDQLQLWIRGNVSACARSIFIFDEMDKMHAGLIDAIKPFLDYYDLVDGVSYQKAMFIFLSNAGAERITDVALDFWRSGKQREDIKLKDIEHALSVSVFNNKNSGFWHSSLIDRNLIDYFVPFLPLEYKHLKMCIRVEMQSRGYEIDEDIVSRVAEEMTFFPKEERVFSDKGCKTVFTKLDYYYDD
Sequence of Streptavidin (Streptomyces avidinii) (P22629 whole entry, looked up): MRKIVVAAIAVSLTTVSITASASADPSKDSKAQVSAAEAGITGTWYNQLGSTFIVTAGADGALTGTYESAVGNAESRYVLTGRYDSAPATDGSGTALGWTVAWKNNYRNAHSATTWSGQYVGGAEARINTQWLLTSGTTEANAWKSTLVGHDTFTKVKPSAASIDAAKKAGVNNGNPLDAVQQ

For `O=C1N(CCS(=O)(=O)c2ccccc2)c2ccccc2[C@H]2OC(c3ccc(OCCCO)cc3)=N[C@@]12Cc1ccccc1`, the composite z-score in experiment [1] is 0.636; in experiment [6], 0.274; in [7], 0.397; in the experiment with Torsin-1A (Homo sapiens) [8], 1.08; with Torsin-1A (Homo sapiens) [9], 1.07; in [10], 1.74. Also, the z-score in experiment [2] is -3.51 (inactive); in [3], 0.582 (inactive); in experiment [4] it was 5.87 (inactive); in experiment [5], -1.86 (inactive).
For `CC(C)C(CO)N1C(=O)[C@@H]2C3C(=O)OCCC/C=C\[C@H]3OC23C=CCN(Cn2nnc4ccccc42)C(=O)[C@@H]13` (stereo not given in full), the composite z-score was -0.665 in experiment [1]; -1.23 in [6]; -0.128 in experiment [7]; -1.7 with Torsin-1A (Homo sapiens) [8]; -1.07 in the experiment with Torsin-1A (Homo sapiens) [9]; 0.0683 in experiment [10]. The z-score in experiment [2] was -0.252 (inactive); in experiment [3], 0.0208 (inactive); in [4] it was -1.44 (inactive); in experiment [5] it was -0.0111 (inactive).
In the case of `COC(=O)[C@@]1(Cc2ccccc2)[C@H]2c3cc(C(=O)N(C)C)n(Cc4ccc(C)o4)c3C[C@H]2CN1C(=O)c1ccccc1`, the composite z-score came out at 1.28 in experiment [1]; 2.31 in experiment [6]; 1.44 in experiment [7]; 0.125 in the experiment with Torsin-1A (Homo sapiens) [8]; 0.751 with Torsin-1A (Homo sapiens) [9]; 0.406 in experiment [10]. In addition, the z-score in experiment [2] is -4.01 (inactive); in [3] it was -0.142 (inactive); in [4], -0.185 (inactive); in [5], 0.2 (inactive).
Consider `COCC(=C=CC[C@H](O)c1ccc(CO)o1)CCO`, for which the composite z-score is 0.181 in experiment [1]; 0.141 in experiment [6]; -0.003 in [7]; 0.494 with Torsin-1A (Homo sapiens) [8]; 0.246 with Torsin-1A (Homo sapiens) [9]; 1.99 in experiment [10]. The z-score is -0.25 (inactive) in experiment [2], 0.308 (inactive) in [3], 1.51 (inactive) in experiment [4] and -0.255 (inactive) in [5].
`C=CCNC(=O)[C@@H]1[C@H]2C(=O)O[C@H](c3ccccc3)[C@H](c3ccccc3)N2[C@H](c2ccccc2OCCO)[C@@]12C(=O)Nc1ccc(C#CCC(C(=O)OC)C(=O)OC)cc12`: the composite z-score in [1] is 0.0142; in experiment [6] it was 0.0625; in [7], 0.84; with Torsin-1A (Homo sapiens) [8], 0.834; in the experiment with Torsin-1A (Homo sapiens) [9], 0.566; in experiment [10], 0.499. Also, the z-score was -6.3 (inactive) in [2], 0.616 (inactive) in experiment [3], -0.191 (inactive) in experiment [4] and -1.03 (inactive) in experiment [5].
For the molecule `CC(C)N1C(=O)c2ccccc2[C@@H](C(=O)NCCN2CCOCC2)[C@@H]1c1ccc(CO)cc1`, the composite z-score in experiment [1] is -1.15; in experiment [6], -1.14; in [7], -0.238; in the experiment with Torsin-1A (Homo sapiens) [8] it was -3.17; with Torsin-1A (Homo sapiens) [9] it was -1.46; in experiment [10] it was -1.49. Also, the z-score in experiment [2] is 0.179 (inactive); in experiment [3], -0.0165 (inactive); in experiment [4], 0.324 (inactive); in experiment [5], -0.107 (inactive).
For `Cc1ccc(S[C@]2(C(=O)O)CC(=O)N(C3CCCCC3)[C@@H]2c2ccc(CO)cc2I)cc1`, the composite z-score in experiment [1] was 0.0473; in experiment [6], 1.43; in [7] it was 0.239; with Torsin-1A (Homo sapiens) [8], 0.222; in the experiment with Torsin-1A (Homo sapiens) [9] it was 0.919; in experiment [10], -0.342. Also, the z-score in experiment [2] was -0.541 (inactive); in experiment [3], -0.64 (inactive); in [4] it was -0.269 (inactive); in experiment [5] it was 2.76 (inactive).
`CN(C)C(=O)[C@@]1(Cc2ccccc2)N=C(c2ccc(OCCCO)cc2)O[C@H]1c1ccccc1`: the composite z-score in experiment [1] was found to be 0.87; in experiment [6] it was 1.29; in [7], 0.715; with Torsin-1A (Homo sapiens) [8], 0.435; in the experiment with Torsin-1A (Homo sapiens) [9], 0.0678; in experiment [10], 0.141. Besides, the z-score was -3.42 (inactive) in experiment [2], -0.315 (inactive) in [3], 0.195 (inactive) in [4] and -0.925 (inactive) in [5].
For `COC(=O)C1=CC(CCCO)=CC(c2ccc(CN3CCCC3)cc2)N(Cc2cccc(OC(F)(F)F)c2)C=C1C(=O)OC` (stereo not given), the composite z-score in experiment [1] was -0.0146; in experiment [6] it was 0.644; in [7], 0.0769; with Torsin-1A (Homo sapiens) [8], 0.648; with Torsin-1A (Homo sapiens) [9], 1.18; in experiment [10], -0.136. For the same molecule, the z-score in [2] was -2.24 (inactive); in experiment [3], 1.23 (inactive); in experiment [4], -0.554 (inactive); in experiment [5], -0.727 (inactive).
Take `O=c1cccc(-c2ccc([N+](=O)[O-])cc2)o1`: the composite z-score in experiment [1] is 0.105; in experiment [6] it was 0.315; in experiment [7], 0.165; in the experiment with Torsin-1A (Homo sapiens) [8] it was -0.0842; with Torsin-1A (Homo sapiens) [9], 0.376; in experiment [10] it was 2.19. Besides, the z-score in [2] is -1.88 (inactive); in [3], -0.982 (inactive); in experiment [4], -0.882 (inactive); in experiment [5], 0.61 (inactive).
On to `C=CCC(OC(C)=O)[C@@H]1[C@@H](N(Cc2ccc(-c3ccccc3)cc2)C(=O)c2ccc(-c3ccccc3)cc2)c2cc(OCCCO)ccc2N1C(=O)c1ccc2ccccc2c1` (stereo not given in full), for which the composite z-score in experiment [1] is 0.028; in experiment [6] it was 0.485; in [7] it was -0.101; with Torsin-1A (Homo sapiens) [8], 0.0449; with Torsin-1A (Homo sapiens) [9] it was -0.0178; in experiment [10], 0.255. Moreover, the z-score in [2] was 0.39 (inactive); in experiment [3], -0.0995 (inactive); in experiment [4], -0.23 (inactive); in [5], 0.318 (inactive).
Consider `CC(C)N1C(=O)C[C@@](C(=O)NC2CC2)(c2ccc([N+](=O)[O-])cc2)[C@H]1c1ccc(CO)cc1`, for which the composite z-score in experiment [1] is -0.0471; in [6] it was -0.677; in experiment [7], -0.252; with Torsin-1A (Homo sapiens) [8] it was -1.39; with Torsin-1A (Homo sapiens) [9], 1.4; in experiment [10], -0.161. In addition, the z-score in experiment [2] was -4.5 (inactive); in [3], -0.0956 (inactive); in [4], 1.82 (inactive); in experiment [5] it was -0.673 (inactive).
In the case of `Cn1cccc1C(O)C1C=CC2C(=O)N(c3ccccc3)C(=O)C2N1Nc1ccccc1` (stereo not given), the composite z-score in [1] is 0.402; in experiment [6], 1.77; in experiment [7], 0.153; with Torsin-1A (Homo sapiens) [8], 0.478; with Torsin-1A (Homo sapiens) [9], 0.726; in [10], 0.379. Besides, the z-score in [2] is 0.525 (inactive); in experiment [3], -0.758 (inactive); in experiment [4] it was -0.525 (inactive); in [5] it was -0.0981 (inactive).
As to `O=C1NC(=O)C2C1C=CC(C(O)c1ccco1)N2Nc1ccc(Cl)cc1Cl` (stereo not given), the composite z-score in [1] is -0.118; in experiment [6], 0.531; in [7], -0.0986; in the experiment with Torsin-1A (Homo sapiens) [8], 0.148; with Torsin-1A (Homo sapiens) [9], 0.672; in experiment [10], 0.576. Further, the z-score was -0.483 (inactive) in experiment [2], -0.315 (inactive) in experiment [3], 0.0501 (inactive) in experiment [4] and 0.815 (inactive) in experiment [5].
